Most compounds without a hit are left out; they make up all but 8% or so of the library.
ELG1 repair inh: blocks ELG1-dependent DNA repair in HEK293T cells; HEK293T ELG1-luciferase reporter, luminescence, 16 h; DNA damage induced by 5-fluorouridine; Potency, µM (highest dose often 46.1 µM), for inactives: at the top dose activity change, negative = inhibition, hits mostly inhibitors; 330,000 compounds, 2.3% hits; AID 504467; note: potency is the fitted concentration of half-maximal effect; nearly all actives have a fitted effect of over 55% in size
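DMSO vehicle served as the neutral condition. Each well held 2,000 cells given 5-fluorouridine plus compound; after 16 hr at 37 °C/5% CO2, ONE-Glo was added and luciferase measured 30 min later.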
Coupling enz: coupling enzyme interference in Giardia aldolase counter-screen; 290,000 compounds, 0.67% hits; activity change, negative = inhibition, % at 58.2 µM, hits read low; coupling enzyme system counterscreen, AmpLite Red fluorescence; AID 2472; in the data active = activity change below about -30%
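Counterscreen lacking aldolase: glyceraldehyde-3-phosphate coupling-enzyme reagent preincubated 10 min at RT with compound (at 57.5 uM final), then substrate/coupling system with AmpLite Red added; fluorescence read at 525/598 nm after 20 min RT.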
Gal4-VP16 FLuc: inhibits Gal4-VP16 luciferase reporter, ROR gamma counter-screen | Drosophila S2 Gal4-VP16 UAS-luciferase, luminescence, 20 h | 310,000 compounds, 3.5% hits | Potency, µM (doses to about 53.6 µM), for the others: top-dose activity, negative = inhibition, hits mostly inhibitors;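 note: Gal4-VP16 expression switched on by copper sulfate through the metallothionein promoter; potency is the fitted concentration of half-maximal effect; nearly all actives have a fitted effect of over 50% in size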
RORg inh: blocks mouse ROR gamma transcriptional activity; Drosophila S2 Gal4-RORgamma UAS-luciferase reporter, 20 h; Potency, µM (titrated, usually from 53.6 µM), for the others: at the highest dose activity change, negative = inhibition, actives largely listed as inhibitors; 310,000 compounds, 5.4% hits; P51450; note: potency is the fitted concentration of half-maximal effect; nearly all actives have a fitted effect of over 60% in size
Target sequence (P51450 whole entry, looked up, the tested form may be a part): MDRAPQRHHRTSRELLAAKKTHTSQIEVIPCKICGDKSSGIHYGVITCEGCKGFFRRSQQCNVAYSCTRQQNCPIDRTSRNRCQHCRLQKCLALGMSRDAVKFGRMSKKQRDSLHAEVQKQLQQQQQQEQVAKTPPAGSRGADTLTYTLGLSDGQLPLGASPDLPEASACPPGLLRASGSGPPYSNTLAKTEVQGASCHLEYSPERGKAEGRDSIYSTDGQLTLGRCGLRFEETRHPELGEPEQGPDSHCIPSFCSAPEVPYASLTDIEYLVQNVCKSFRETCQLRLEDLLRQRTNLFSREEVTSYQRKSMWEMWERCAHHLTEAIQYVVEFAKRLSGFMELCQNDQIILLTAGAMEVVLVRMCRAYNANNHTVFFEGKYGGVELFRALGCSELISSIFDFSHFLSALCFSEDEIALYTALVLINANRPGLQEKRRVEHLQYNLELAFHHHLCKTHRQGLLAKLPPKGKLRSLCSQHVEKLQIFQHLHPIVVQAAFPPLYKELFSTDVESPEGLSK
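ROR gamma transcriptional activity was tracked as Gal4-UAS luciferase output in stably transfected Drosophila Schneider cells, with compound added 1 hr before 700 uM copper sulfate induction and a 20 hr ambient-temperature incubation.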
TSHR antag: human thyrotropin receptor antagonism; activity change, negative = inhibition, % at 11.5 µM; 330,000 compounds, 0.2% hits; P16473; TSHR-expressing cells, TSH-stimulated cAMP HTRF, 2 h; hits give low values;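 active = activity change below a set negative limit, meaning inhibition stronger than a set level, cut at about -70% in these data; inconclusive = activity change between two set negative limits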
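Read-out is FRET at 665 nm (cryptate excitation 337 nm) from a cryptate-tagged anti-cAMP antibody, competed by cell cAMP against cAMP-d2. Compounds are tested on freshly harvested TSHR cells challenged with 4nM TSH (EC80) for 2 hours at 37 deg C.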
* marks the source's active call; other numbers are inactive results; ? = inconclusive; . = not tested or not shown; ! = not active in a repeat; [ ] = remark or other dose. Unless noted, calls come from the whole dose curve; as a rule, active = well fitted curve in the direction sought with a large enough effect; inconclusive = small, poorly fitted or top-dose-only effect, or another doubt; inactive = no such curve, though single readings can be large; an effect the other way counts as inactive or inconclusive. % is set by controls: 0 for no effect and ±100 for the full control effect.

SMILES	ELG1 repair inh	Coupling enz	Gal4-VP16 FLuc	RORg inh	TSHR antag
c1ccc(-n2ncc3c(N4CCCCC4)ncnc32)cc1	?	2	5.6µM*	5µM*	-15
CC(=O)Nc1cccc(NC(=O)c2cc(-c3cccnc3)nc3ccc(Cl)cc23)c1	21µM*	0	-12%	11%	-4
COc1ccc(NC(=S)Nc2cccc(Cl)c2Cl)cc1OC	3%	1	1%	-37%	2
Cc1cc(C)n(-c2nc(NCCO)c3c4c(sc3n2)CCCC4)n1	?	-11	4.5µM*	3.2µM*	-6
CCCOCC(C)O (stereo not given)	.	.	1%	1%	.
COC(=O)CCC(=O)OC1(C)C(=O)C2=CN(CC(C)C)C(c3ccc(OC)cc3)=CC2=C(Br)C1=O (stereo not given)	7%	-40*!	3%	24%	-2
COc1ccc(C(=O)N/N=C/C(Br)=C/c2ccccc2)cc1	3%	0	16µM*	3.5µM*	9
C[C@@H]1C(=O)O[C@H]2[C@H](O)[C@@]34[C@H]5CC(C(C)(C)C)[C@]36[C@H](OC(=O)[C@H]6O)O[C@]4(C(=O)O5)[C@@]12O (stereo not given in full)	.	4	3%	-24%	.
Cc1ccc(NC(=O)CSc2nnc(COc3ccc(C#N)cc3)n2-c2ccccc2)cc1C	23µM*	5	2%	36%	-3
O=C(COC(=O)c1cc(=O)[nH]c2ccccc12)NCc1ccccc1Cl	14%	.	.	.	8
COc1ccc2c(c1)c(C(=O)N/N=C/c1cccc(Br)c1)c(C)n2C	-8%	-45*	1%	-34%	-10
Cc1ccccc1OCCn1c(=S)[nH]c2ccccc21	-9%	1	4.5µM*	2.5µM*	9
COc1ccccc1CN1CCCC2(CCN(C(=O)c3ccco3)CC2)C1	.	4	-3%	8%	.
CC(C)(C)OC(=O)CNC(=O)c1nc[nH]c1C(=O)N1CCc2ccccc2C1	-1%	3	?	11µM*	43
Cc1cc(N2CCN(c3ccc([N+](=O)[O-])c4cccnc34)CC2)c2ccccc2n1	?	-16	7.1µM*	13µM*	-7
CN(C)CCCN(C(=O)COc1ccccc1)c1nc2ccc(F)cc2s1	7%	-1	-1%	-10%	11
Cc1ccccc1-n1c(=S)[nH]c2nc3c(cc2c1=O)COC(C)(C)C3	7%	-2	11µM*	5µM*	1
Cc1ccc2c(c1)c1c(n2CC(O)Cn2c(C)nc3ccccc32)CCCC1 (stereo not given)	6%	0	-24%	1.6µM*	-5
COC(=O)c1ccc(NC(=O)c2ccc(CN3CCOCC3)cc2)cc1	8.2µM*	1	.	-9%[0.365 µM]	-13
COc1ccc(-n2c(Cc3cccn3C)nnc2SCC(=O)Nc2ccc(C)c(Cl)c2)cc1	?	0	11µM*	?	-5
CCCCNc1nc(=S)[nH]c2cc(OC)c(OC)cc12	-11%	-1	7.9µM*	7.9µM*	-11
CCOC(=O)Cc1c(C)nc2c(-c3ccc(Cl)cc3)c[nH]n2c1=O	?	1	16µM*	5.6µM*	-1
O=C1N=C(N2CCN(c3ccccc3)CC2)S/C1=C\c1cn[nH]c1-c1ccccc1	4.6µM*	6	-29%	5%	-17
CCOC(=O)N1CCC(N(CCN(C)C)C(=S)Nc2cc(Cl)cc(Cl)c2)CC1	?	-3	?	10µM*	11
N#C/C(=C(/O)COC(=O)Cc1c[nH]c2ccccc12)c1nc2ccccc2[nH]1	1%	-5	?	10µM*	-12
SMILES	ELG1 repair inh	Coupling enz	Gal4-VP16 FLuc	RORg inh	TSHR antag
COc1cc(C(=O)/C=C/c2cccnc2)ccc1O	?	-1	?	10µM*	10
O=C(NC1CCCCC1)c1ccc(-n2cncn2)c([N+](=O)[O-])c1	-6%	.	.	.	-11
CCCCCCC(=O)N(O)C1CC(=O)N(Cc2ccccc2)C1=O (stereo not given)	15%	-1	-78%	10µM*	-36
Cc1noc(C)c1C(=O)N1CCC2(CC1)CN(c1ccccc1)C2	.	-4	-12%	?	.
O=C(/C(=C(\O)c1ccccc1)c1ncc[nH]1)c1ccccc1	-14%	1	?	13µM*	-6
O=C(Nc1nc2ccccc2s1)c1cc2c(s1)-c1ccccc1OC2	?	3	?	-28%	-8
Cc1cc(SCC(=O)OC/C(O)=C(\C#N)c2nc3ccccc3[nH]2)c(C)cc1Br	10%	5	18µM*	6.3µM*	12
CC(/C=C1\SC(=S)N(CCCC(=O)Nc2ccc(C(=O)O)cc2)C1=O)=C\c1ccccc1	?	-1	-22%	-4%	-15
CC(C)NC(=O)Nc1ccc2c(c1)C(=O)N([C@H](C)CO)C[C@H](C)[C@@H](CN(C)S(=O)(=O)c1ccccc1)O2	1%	.	.	.	4
CC(C)(C)NC(=O)COc1ccc2oc3c(c2c1)CCCC3	0%	1	15%	-2%	-12
COC(=O)c1ccccc1-c1ccc(/C=N/NC(N)=O)o1	17%	-1	5%	-4%	6
Cc1cc(C(=O)COC(=O)c2nccnc2N)c(C)n1C	?	-1	?	10µM*	-5
CN(C)c1ccc(N=Nc2ccccc2C(=O)OCC(=O)N(C)c2ccccc2)cc1	13µM*	-5	-19%	?	22
COc1ccc(-c2nc3c(c4c2C[C@H](c2ccccc2)OC4)CN(C(=O)c2cc(I)ccc2F)CC3)c(C)c1	.	1	.	.	.
Cc1cccc(C(=O)NC2CC3CCCC(C2)N3C(=O)Nc2ccccc2)c1 (stereo not given)	-26%	-3	2%	-10%	-4
S=C(NCCc1ccccn1)NC1CC2CCC1C2 (stereo not given)	?	3	?	6.3µM*	-3
CC(Cc1ccccc1)C(=O)NCC1CC1 (stereo not given)	.	2	-1%	-24%	.
COc1ccccc1/C=C/C=N/n1c(-c2n[nH]c3c2CCC3)n[nH]c1=S	?	1	0%	-30%	-16
Cc1ccc(C(=O)Nc2ncc3c(Cl)cccc3n2)cc1	?	-8	4µM*	3.2µM*	12
COc1cc2c(cc1OC)C(C)N(C(=O)c1cc3c(=O)oc4ccc(C)cc4c3s1)CC2 (stereo not given)	?	-2	-21%	10µM*	0
CN(C)C(=O)c1ccc(-c2cncnc2NCc2cccnc2)cc1	.	-3	-19%	10%	.
